This assay has as its target AMP-activated protein kinase, AMPK (Homo sapiens) (UniProt P54646+O43741+P54619+Q9UGJ0+Q9Y478+Q13131+Q9UGI9). Nature of the assay: AMP-dependent Kinase enzyme assay. An in vitro enzyme assay that detects ADP turnover that is directly proportional to AMPK activity. This uses naive AMPK that is activated during the assay with MK-8722. It counts as functional. Set-up: scale not given: direction of the effect not stated beside the values. As to conditions: 30 µM.
`CCn1cnnc1CCNS(=O)(=O)N1CCCC1c1ccco1` (stereo not given): the Percent Effect was -10.7%.
`Cc1nc(N)nc(C)c1CC(=O)N1CCC2(CC1)OCCCC2O` (stereo not given): the Percent Effect was 73.8%.
For the molecule `COc1ccccc1CC(=O)N(C)Cc1cc(C)on1`, the Percent Effect is -2.06%.
Take `CC(CN(C)Cc1cccc(-n2cccn2)c1)C(F)(F)F` (stereo not given): the Percent Effect was -9.02%.
The same measure for `CN(Cc1cscn1)Cc1cc2c(cc1Br)OCO2`: -7.36%; for `COCCNC(=O)NCc1ccc(-n2ccc(C(F)(F)F)n2)cc1`: -8.71%; for `CC(C)c1noc(C(C)N2CCC(c3nc4ccccc4[nH]3)CC2)n1` (stereo not given): 0.872%.
The same measure for `CCc1nc2n(n1)CC(NCc1nc3ccccc3nc1C)CC2` (stereo not given): -2.35%; for `O=C(c1ccc2[nH]cnc2c1)N1CCC(COc2ccccn2)CC1`: -1.03%; for `Cc1ccccc1C(=O)NC(C)CN1CCOC1=O` (stereo not given): 14.9%.
Turning to `CC1(c2ncc(CN3CCOCC3)cn2)CCCCO1` (stereo not given), the Percent Effect came to 9.84%.
The value for `O=c1[nH]nc(C2CC2)n1-c1cccc(Cl)c1` was -10.6%.
With `CN(Cc1ccc(F)cc1F)Cc1cc2c(cc1Br)OCCO2`, the Percent Effect was -3.85%.
Take `CC1CN(Cc2cccc(CN)c2)CCO1` (stereo not given): the Percent Effect was -4.57%.
Take `O=C(NCC1CCOC1)c1cc(-c2ccc(F)cc2)[nH]n1` (stereo not given): the Percent Effect is -0.741%.
For the molecule `Cc1cc(N2CCC(n3cc(CN4CCC[C@@H]4CO)nn3)CC2)ccn1`, the Percent Effect is -0.25%.
Take `N#CCCN(CCC#N)C(=O)c1cccc(N2CCNC2=O)c1`: the Percent Effect is -2.85%.
Turning to `CCCN1CCC(N2CCC(Cn3cc(C4CC4)nn3)CC2)CC1`, the Percent Effect is 2.68%.
Take `Cc1noc(C2CCCN(Cn3cc(Br)cn3)C2)n1` (stereo not given): the Percent Effect was -2.31%.
Take `COc1cc(CN(C)[C@@H]2COC[C@H]2c2ccc(F)cc2)cc(OC)c1`: the Percent Effect is -11.5%.
The same measure for `Cc1ccc(F)c(CNc2ccn(CCC(N)=O)n2)c1`: -4.33%; for `COc1ccc(OCc2nc3cc4c(cc3c(=O)o2)OCCCO4)cc1`: -6.13%; for `Nc1cc(N2CCC(c3cc(Cc4ccccc4)n[nH]3)CC2)ccn1`: -5.64%.
The value for `C[C@@H]1CN(S(=O)(=O)N2CCCC2)CC[C@@]1(O)C1CCOCC1` was -5.74%; that for `CC(CC(=O)c1ccccc1)NC(=O)c1ccon1` (stereo not given) was 8.5%.
For the molecule `CCOCC(C)(C)NC(=O)Nc1cc(F)ccc1OC`, the Percent Effect was determined as 1.04%.
For `Cc1c(C(=O)NC2CCCC2)nnn1-c1ccccc1`, the Percent Effect was -3.83%.
`CN(C)C[C@@H]1CN(C(=O)c2cc(-c3ccccc3)n[nH]2)C[C@@H]1CO`: the Percent Effect was -6.79%.
The same measure for `Cn1c(CO)nnc1SCc1c(F)cccc1Br`: 2.62%.
In the case of `CCc1csc(CNc2cc(C)nc(-c3cccnc3)n2)n1`, the Percent Effect was 18.4%.
Regarding `CNC(=O)NC(=O)CN(Cc1ccc(C#N)cc1)Cc1cccc(F)c1`, the Percent Effect was -4.48%.
In the case of `CN(Cc1cccc(O)c1)Cc1cnn(C)c1`, the Percent Effect was -1.1%.
The same measure for `CC(C)c1nn(C)cc1CNCc1cccnc1N(C)C`: 0.312%.
For `C[C@@H]1CN(c2cccnn2)CC[C@@]1(O)C1CCOCC1`, the Percent Effect worked out at 2.06%.
In the case of `COc1ccc(C(=O)N2C[C@@H](O)[C@H](NCc3cnc(C)cn3)C2)cc1`, the Percent Effect was -12.3%.
With `Cc1cc(N2CCCC(N(C)C)C2)n2nc(C)cc2n1` (stereo not given), the Percent Effect is -1.24%.
In the case of `CN(C)CCC1CCN(c2cc(N3CCCC3CO)ncn2)CC1` (stereo not given), the Percent Effect is -6.25%.
The same measure for `O=S(=O)(Nc1ccc2c(c1)OCCO2)N1CCCCC1`: 12.8%; for `Cc1ccc2nc(CN3CCCCC3C(=O)N3CCOCC3)cn2c1` (stereo not given): 8.07%; for `CC(NCc1nnc2n1CCCC2)c1nc(-c2cccs2)no1` (stereo not given): -0.613%.

The values above are taken from ChEMBL document CHEMBL3988442, “University of Dundee, Small-Polar-MMV Screening Library” (2021).
